High-throughput results: PubChem, National Center for Advancing Translational Sciences (NCATS)
DRV1 agonist – qHTS for Agonists of Human Resolvin D1 Receptor DRV1; CHO-K1 GPR32 beta-arrestin PathHunter luminescence, 90 min; zero percent set by DMSO-only wells; activation, % at 76.9 µM; 48,000 compounds, 2.5% hits; AID 1346428, 2018;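 active = activation of at least 60% and not above a set upper limit, about 1 call in 100 departs from these limits; inconclusive = activation of 40% to 60%, or above that upper limit; inactive = activation under 40%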; note: 0% is about no effect
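Readings come from a cell-based beta-arrestin complementation format: CHO-K1 GPR32 stable cells (2,500/well) treated 90 min with compounds, then beta-Gal substrate added for 1 h before chemiluminescence imaging.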
p53null 39C kill – qHTS Screen for Compounds that Selectively Target Cancer Cells with p53 Mutations: Cytotoxicity of p53 Null Cells at the Nonpermissive Temperature | H1299 p53-null (neo) cells, 39C, ATPlite viability, 24 h | Potency, µM (top dose mostly 46.1 µM), for inactives: at the highest dose activity, negative = cell killing, usual class: cytotoxic | 55,000 compounds, 0.97% hits | AID 904, 2007;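 note: potency is the fitted concentration of half-maximal effect; 0% = DMSO only and -100% = full killing by 100 µM tamoxifen; nearly all actives have a fitted effect of over 50% in size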
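Temperature-shift cytotoxicity format: compound titrations on p53-null or A138V-expressing H1299 cells held 24 hr at 39C, cell ATP then measured, AC50 from Hill model.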
p53null 32C tox – qHTS Screen for Compounds that Selectively Target Cancer Cells with p53 Mutations: Cytotoxicity of p53 Null Cells at the Permissive Temperature. Potency, µM (titrated, usually from 46.1 µM), inactives show at the highest dose activity change, negative = cytotoxicity, usual class: cytotoxic. H1299-neo p53 null cells, ATP luminescence, 24 h, 32C. 55,000 compounds, 0.62% hits. AID 903, 2007;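 note: potency is the fitted concentration of half-maximal effect; 0% = DMSO only and -100% = full killing by 100 µM tamoxifen; nearly all actives have a fitted effect of over 55% in size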
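Luminescent ATP readout gave cell viability of p53-null H1299-neo cells after a 24 h compound exposure at the permissive 32C. Titrations ran up to 46 uM, and AC50s were fitted with the standard Hill equation.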
FH mod – Identification of activators of human fumarate hydratase by quantitative high-throughput screening | Potency, µM (highest dose often 79.9 µM), for inactives: top-dose activity change, negative = inhibition, usual class: inhibitors | FH coupled MDH/diaphorase resazurin fluorescence, 15 min | 54,000 compounds, 0.22% hits | Fumarate hydratase, mitochondrial (Homo sapiens), P07954; note: potency is the fitted concentration of half-maximal effect; % is set by controls: 0 for no effect and ±100 for the full control effect; the screen sought activators but most active calls are inhibition curves; nearly all actives have a fitted effect of over 45% in size
Target sequence (P07954 whole entry, looked up): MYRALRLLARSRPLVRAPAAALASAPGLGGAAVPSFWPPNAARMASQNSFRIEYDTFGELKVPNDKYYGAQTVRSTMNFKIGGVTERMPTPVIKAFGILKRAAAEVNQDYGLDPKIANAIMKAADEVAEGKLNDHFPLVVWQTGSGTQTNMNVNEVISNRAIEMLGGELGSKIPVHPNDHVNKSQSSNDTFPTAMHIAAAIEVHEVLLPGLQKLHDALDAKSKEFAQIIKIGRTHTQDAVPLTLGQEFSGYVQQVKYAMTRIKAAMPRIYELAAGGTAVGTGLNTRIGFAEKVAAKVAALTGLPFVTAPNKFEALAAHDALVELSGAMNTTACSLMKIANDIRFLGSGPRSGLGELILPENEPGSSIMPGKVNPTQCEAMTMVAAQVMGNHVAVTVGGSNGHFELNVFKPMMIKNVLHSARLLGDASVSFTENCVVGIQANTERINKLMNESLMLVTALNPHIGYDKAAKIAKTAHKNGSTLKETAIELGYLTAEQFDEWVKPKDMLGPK
An asterisk follows results filed as active; u = inconclusive; x = no result shown; [ ] = dose if it differs, or a comment. Rows were chosen to be rich in hits. Some 2.9% of all compounds tested hit in one or more screens of this group. Unless noted, calls come from the whole dose curve; as a rule, active = well fitted curve in the direction sought with a large enough effect; inconclusive = small, poorly fitted or top-dose-only effect, or another doubt; inactive = no such curve, though single readings can be large; an effect the other way counts as inactive or inconclusive.

SMILES | DRV1 agonist | p53null 39C kill | p53null 32C tox | FH mod
CC(=O)c1ccc(NC(=O)c2nc(-c3ccccc3)n(-c3ccccc3)n2)cc1 | -10.3 | u | 3.6% | -30.1%
C[C@@H]1CCNC(=O)c2cc3ccc(C(=O)Nc4nc5ccccc5n4CCCN(C)C)cc3n21 | x | x | x | -2.6%
CCc1ccc(NC(=O)c2ccc(Cn3nc(N4CCN(c5ccccc5)CC4)ccc3=O)o2)cc1 | 0.3 | -15.8% | 5.3% | -21.0%
CCOc1ccc(C(=O)N2CCN(Cc3cc(=O)n4nc(-c5cccc(OC)c5)sc4n3)CC2)cc1 | 74.3* | -8.1% | 14.3% | -14.8%
COc1cc(OC)cc(-c2nc3ccccc3c(=O)o2)c1 | x | 14.2% | 6.2% | x
COC(=O)C1=CO[C@@H](O[C@@H]2O[C@H](CO)[C@@H](O)[C@H](O)[C@H]2O)C2C1CC(O)C2C (stereo partly specified) | x | x | x | 4.9%[53.3 µM]
Cc1nn(Cc2noc(C(=O)NCc3cccc(F)c3)n2)c(C)c1Br | 73.1* | -24.8% | 14.6% | -0.1%
Cc1ccc(Cn2c(CO)cnc2SCC(=O)Nc2cccc(F)c2)cc1 | 29.0 | 25.6% | 4.5% | -22.9%
CN(C)C/C=C/C(=O)Nc1cc2c(Nc3ccc(F)c(Cl)c3)ncnc2cc1OC1CCOC1 (stereo unspecified) | x | x | x | 16.3%
Cc1ccc(OCCSc2nc(-c3ccccc3C)nc3cc(=O)[nH]n23)cc1Cl | u | 25.1µM* | -6.5% | u
COc1ccc(-c2ccc3c(N)c(C(=O)Nc4cc(F)ccc4C)sc3n2)cc1 | -4.4 | 3.2% | -9.1% | -6.3%
CC(=O)c1[nH]cc(CCC(=O)O)c1CC(=O)O | x | x | x | 10.6%
CC(=O)Nc1ccc(NC(=O)C2Cc3ccccc3N2C(=O)c2ccccc2)cc1 (stereo unspecified) | 100.1* | -13.1% | -6.9% | 4.5%
CCOc1cccc(NC(=O)C2CC(=O)N(C)C(=Nc3ccc(OC)cc3)S2)c1 (stereo unspecified) | 20.2 | 9.8% | -17.1% | -19.9%
CCOc1cccc(NC(=O)C2CC(=O)N(C)C(=Nc3ccc(F)cc3)S2)c1 (stereo unspecified) | 77.6* | 10.0% | -5.6% | u
CCCCC(CC)CNC(=O)c1ccc(Cn2c(=O)[nH]c3cc(OC)c(OC)cc3c2=O)cc1 (stereo unspecified) | -6.5 | 12.6µM* | -11.0% | 13.0%
O=C(CSc1nccn1-c1ccc(Cl)cc1)Nc1nc2ccccc2s1 | 3.3 | 19.6% | -6.0% | 3.4%
CSc1cccc(NC(=O)c2ccc3c(c2)CCCN3S(C)(=O)=O)c1 | 10.3 | u | 12.6µM* | -29.2%
CC(=O)NC1=C(NC2CCS(=O)(=O)C2)C(=O)c2ccccc2C1=O (stereo unspecified) | x | u | 11.2µM* | x
CCCc1cc(C)n(C)c(=O)c1CN(C)C(=O)c1cc(-c2ccc(N3CCN(C(C)C)CC3)nc2)cc2c1cnn2C(C)C | x | x | x | 7.4%
CC(C)Oc1ccc(CNC(=O)Cn2nc(N3CCN(c4ccccc4)CC3)ccc2=O)cc1 | 67.9* | -6.1% | -6.5% | -3.7%
COc1ccccc1NC(=O)c1c(NC(=O)Cc2ccccc2)sc2c1CCC(C(C)(C)C)C2 (stereo unspecified) | -4.2 | 3.0% | -3.6% | -8.6%
COc1ccccc1C(=O)Nc1onc2c1CCCC2 | -14.5 | -18.5% | -25.9% | -0.8%
CCn1c(=O)cc(OCC(=O)N2CCN(c3ccc(C)cc3)C(C)C2)c2ccccc21 (stereo unspecified) | 74.2* | 25.1µM* | -4.3% | -7.4%
Cc1ccc(NC(=O)Cn2cc(S(=O)(=O)NC(C)C)c(S(=O)(=O)NC(C)C)c2)cc1Cl | 68.9* | -7.8% | 7.3% | u
O=C1CC(c2nc3ccccc3n2CCC2CCCCC2)CN1c1ccccc1Cl (stereo unspecified) | -6.5 | 15.8µM* | u | -12.6%
CN1CCN(C(=O)c2ccc(Nc3nccc(-c4cccs4)n3)cc2Cl)CC1 | x | x | x | -5.1%
CC(C)(C)C(=O)Nc1ccc(-c2nc3ccc(NC(=O)C(C)(C)C)cc3[nH]2)cc1 | -15.5 | 3.98µM* | 12.6µM* | -4.3%
CC12CCC3C1C(c1c(cc(O)c(C(=O)c4ccccc4)c1O)O2)C3(C)C (stereo unspecified) | x | x | x | -24.3%[53.3 µM]
